High-throughput results as filed in PubChem.
Tb PYK inh = T. brucei pyruvate kinase inhibition | Q57TT1 | TbPYK enzyme, Kinase-Glo Plus ATP luminescence, 45 min | Potency, µM (top dose mostly 76.8 µM), for inactives: top-dose activity, negative = inhibition, usual class: inhibitors | 410,000 tested, 0.12% active; note: % is set by controls: 0 for no effect and ±100 for the full control effect; nearly all actives have a fitted effect of over 50% in size
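In this concentration-response screen, enzyme-free wells defined baseline while DMSO plates tracked drift. Each reaction combined TbPYK, substrate, compound and 130 uM ADP for 45 min at room temperature. Kinase-Glo Plus luminescence gave the signal.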
LmPK inhibitor = blocks Leishmania mexicana pyruvate kinase activity; Q27686; purified LmPK, Kinase-Glo ATP luminescence, 1 h; Potency, µM (highest dose often 57.5 µM), for inactives: top-dose activity change, negative = inhibition, most hits filed as inhibitors; 290,000 tested, 0.37% active; AID 1721; note: % is set by controls: 0 for no effect and ±100 for the full control effect
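Purified LmPK (0.1 nM) converted ADP (0.1 mM) to ATP with PEP (0.5 mM) in imidazole buffer pH 7.2 with KCl and MgCl2, 1 h at room temperature. ATP was read by Kinase-Glo luminescence; data normalized to uninhibited and no-enzyme controls.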
Sm TGR inh = blocks Schistosoma mansoni thioredoxin glutathione reductase. purified TGR, DTNB reduction, TNB absorbance 405 nm. Potency, µM (doses to about 114 µM), for inactives: top-dose activity change, negative = inhibition, actives largely listed as inhibitors. 360,000 tested, 3% active; note: % is set by controls: 0 for no effect and ±100 for the full control effect; nearly all actives have a fitted effect of over 60% in size
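TGR 20 nM + NADPH 100 uM (dispensed conc.), cpd preinc 15 min RT; start with NADPH (500 uM addition) then DTNB (15 mM addition). Kinetic TNB absorbance, 405 nm filter. Four-parameter Hill fit across titration.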
NS1 function inh = influenza NS1 inhibition | Potency, µM (series often up to 46.1 µM), for inactives: top-dose activity, positive = more growth | 270,000 tested, 0.4% active; calls by dose curve; note: actives are rising curves; nearly all actives have a fitted effect of over 50% in size
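S. cerevisiae expressing influenza A NS1, grown in glucose, washed, then diluted 1:100 into pH 6.0 -URA galactose medium with 23 nl compound. Growth recovery read as OD600; NS1-free strain serves as control.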
FBPA Giardia inh = blocks Giardia fructose-bisphosphate aldolase activity | purified Giardia FBPA | Potency, µM (highest dose often 59.6 µM), for the others: at the top dose activity, negative = inhibition, most hits filed as inhibitors | A8B2U2 | 290,000 tested, 0.71% active | AID 2451; note: % is set by controls: 0 for no effect and ±100 for the full control effect; nearly all actives have a fitted effect of over 55% in size
Target sequence (A8B2U2 whole entry, looked up): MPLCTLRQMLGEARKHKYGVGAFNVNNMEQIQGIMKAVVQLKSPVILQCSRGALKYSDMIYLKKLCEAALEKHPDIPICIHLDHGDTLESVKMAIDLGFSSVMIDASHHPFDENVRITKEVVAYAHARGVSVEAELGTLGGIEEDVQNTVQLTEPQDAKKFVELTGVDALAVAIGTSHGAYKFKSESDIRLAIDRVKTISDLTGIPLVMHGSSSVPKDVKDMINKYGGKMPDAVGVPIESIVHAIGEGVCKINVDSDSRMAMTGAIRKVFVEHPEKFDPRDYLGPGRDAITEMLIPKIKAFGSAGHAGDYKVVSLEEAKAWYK
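40 nM FBPA preincubated 10 min at RT with compound (up to 57.5 uM final), then substrate plus GAPDH/TPI/NAD/arsenate coupling and diaphorase/resazurin added. Fluorescence read after 20 min at RT, 525/598 nm.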
RE007 growth inh = less growth of the S. pombe RE007 Vpr strain; S. pombe RE007 Vpr strain, BacTiter-Glo ATP luminescence, 24 h; Potency, µM (highest dose often 92.2 µM), without a hit: at the highest dose activity change, negative = less growth, actives largely listed as inhibitors; 360,000 tested, 0.21% active; active = well fitted falling curve with a large enough effect; inconclusive = small, poorly fitted or top-dose-only effect; inactive = no such curve, though single readings can be large or run the other way; note: % is set by controls: 0 for no effect and ±100 for the full control effect; nearly all actives have a fitted effect of over 50% in size
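Fission yeast strain RE007, carrying one chromosomally integrated HIV-1 vpr copy, was seeded at OD 0.01 in PMG+AL medium with 23 nL pinned compound. After 24 h at 30 °C and 99% humidity, viability was read by BacTiter-Glo luminescence.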
* = called active by the depositor; ? = inconclusive; / = no result shown; [ ] = dose if it differs, or a comment. Only some compounds are listed: those with a hit (about 3.5% of all), similar ones and a draw of the others. Unless noted, calls come from the whole dose curve; as a rule, active = well fitted curve in the direction sought with a large enough effect; inconclusive = small, poorly fitted or top-dose-only effect, or another doubt; inactive = no such curve, though single readings can be large; an effect the other way counts as inactive or inconclusive. Potency is the fitted concentration of half-maximal effect.

SMILES | Tb PYK inh | LmPK inhibitor | Sm TGR inh | NS1 function inh | FBPA Giardia inh | RE007 growth inh
COc1cc(CN(C(=O)c2oc3ccccc3c2C)C2CCS(=O)(=O)C2)cc(OC)c1OC (stereo not given) | 0.3% | / | 11.3% | / | / | /
CC(C)CC(NC(=O)/C(=C/c1ccco1)NC(=O)c1ccc(Br)o1)C(=O)O (stereo not given) | -7.9% | 10.5% | 44.7µM* | 3.9% | -25.3% | 3.7%
O=C(CN1C(=O)CCc2cc(S(=O)(=O)N3CCOCC3)ccc21)NCc1ccc(F)cc1 | -3.6% | / | -15.8% | / | / | /
Nc1nc(-c2cccs2)c(CC(=O)O)s1 | -13.8% | 0.2% | 39.8µM* | / | -7.0% | 2.6%
S=C(Nc1ccc2nccnc2c1)N1CCOCC1 | -3.2% | 1.2% | -28.9% | -2.2% | 14.1µM* | 13.8%
CCC1Oc2ccc(C)cc2N(CC(=O)NCc2ccc(F)cc2)C1=O (stereo not given) | 2.0% | / | -3.5% | / | / | /
CC(C)=CC(=O)Nc1ccc(Cl)cc1 | -10.6% | -19.4% | -5.4% | -1.7% | -12.4% | -15.8%
COc1ccc(-c2nc(CS(=O)CC(=O)NCc3ccc(C)cc3)c(C)o2)cc1OC (stereo not given) | 2.3% | -4.3% | 39.8µM* | 7.9% | -5.9% | -9.9%
O=C(CN1C(=O)CCS(=O)(=O)c2ccccc21)Nc1ccc2c(c1)OCCO2 | -11.0% | 3.0% | -0.4% | 5.3% | -11.4% | 3.0%
Cc1nc(SCc2ccc(Cl)cc2)c(C#N)c(C)c1Cl | -3.0% | / | 1.2% | / | / | /
C#CC(=O)N(c1ccc(OC)cc1OC)C(C(=O)NC1CCCC1)c1cccs1 (stereo not given) | 5.6% | 3.7% | 1.58µM* | 3.1% | -0.5% | 8.5%
Cc1cccc(C(=O)NNC(=O)c2ccc(F)cc2)c1 | 4.4% | -1.4% | 7.94µM* | -2.5% | 1.8% | -13.8%
Cc1ccc(NC(=O)CN2C(=O)S/C(=C\c3cc(C)n(C)c3C)C2=O)cc1 | -15.4% | -1.4% | -5.3% | 4.6% | -0.4% | -26.1%
O=c1cc(CSc2ccc(Cl)cc2)[nH]c2[nH]n(-c3ccccc3)c(=O)c12 | 0.2% | 0.3% | 44.7µM* | 14.4% | 1.3% | 10.0%
CCC(=O)NCc1ccc2[nH]c(C)cc2c1 | 2.3% | -6.2% | 28.2µM* | / | ? | 5.3%
COc1ccc(-c2cn3nc(N4CCC(C(=O)NCc5ccccc5F)CC4)sc3n2)cc1 | -11.4%[15.4 µM] | / | 0.6% | / | / | /
CC1(C)CC(=O)C(CS(=O)(=O)c2ccccc2)=C(O)C1 | -28.1% | -2.7% | 1µM* | 2.9% | / | 7.0%
CCCC(=O)NC(c1ccc(C)cc1)c1ccc2cccnc2c1O (stereo not given) | -10.3% | -1.7% | 9.1% | -143.5% | ? | ?
COc1ccc(NC(=S)Nc2ccc3nccnc3c2)cc1 | -7.8% | 0.8% | 31.6µM* | -5.0% | ? | -1.6%
C[n+]1ccccc1/C=C/c1c(F)cccc1F | -8.1% | 7.8% | 12.6µM* | 6.9% | ? | -27.3%
CNS(=O)(=O)c1ccc2c3c(cccc13)C(=O)N2 | -1.3% | -0.4% | -16.6% | -2.4% | 0.6% | 1.7%
Cc1cccc(-c2nc(CS(=O)CC(=O)N3CCc4ccccc4C3)c(C)o2)c1 (stereo not given) | -18.6% | 3.5% | ? | -12.9% | -27.7% | 15.0%
CCN(CC(=O)NC(C)(C)C)C(=O)CCl | 0.9% | -1.5% | 50.1µM* | 4.1% | -0.5% | 9.4%
COc1cccc2c1NC(C(=O)O)C1CC=CC21 (stereo not given) | ? | -12.6% | 7.08µM* | 4.3% | ? | 6.3%
COc1ccc(/C=C/c2ccccc2)cc1[C@H]1[C@@H]2C=CCC[C@@]2(C)C(=O)N1Cc1ccccc1 | 1.6% | -6.2% | 28.2µM* | ? | 1.2% | -8.5%
SMILES | Tb PYK inh | LmPK inhibitor | Sm TGR inh | NS1 function inh | FBPA Giardia inh | RE007 growth inh
Cc1ccc(N2C(=O)CC(Sc3nc4ccccc4o3)C2=O)cc1Cl (stereo not given) | -0.9% | 1.4% | 12.6µM* | -4.9% | -8.4% | 10µM*
Cc1ccc(C(=O)C2=C(O)C(=O)N(Cc3ccco3)C2c2cccc(Cl)c2)o1 (stereo not given) | -12.6% | -7.5% | 50.1µM* | 22.7% | / | 0.5%
CO[C@@]1(NC(=O)CSC(F)F)C(=O)N2C(C(=O)O)=C(CSc3nnnn3CCO)CO[C@@H]21 | -9.2% | / | / | / | / | /
O=C(N/N=C/c1ccco1)c1cccc(N2Cc3ccccc3C2)c1 | -17.5% | -2.3% | 3.55µM* | 25.8% | -21.3% | -2.3%
Cc1ccc(S(=O)(=O)CCC(=O)c2cccc([N+](=O)[O-])c2)cc1 | ? | 2.3% | ? | -139.5% | -6.5% | 5.62µM*
Cc1[nH]n(-c2ccccc2)c(=O)c1C(c1cc(Cl)ccc1O)c1c(C)[nH]n(-c2ccccc2)c1=O | -0.1% | / | -9.5% | / | / | /
CC1(C(=O)NNC(=O)c2ccc(=O)oc2)CC1Br (stereo not given) | 2.5% | 9.5% | 10µM* | 3.9% | 12.1% | -7.9%
COc1ccc(N2CCN(C(=O)CSc3nc(-c4ccccc4)no3)CC2)cc1 | -2.7% | / | 6.2% | / | / | /
CC(C)OCCCn1c(=O)c2ccccc2n2c(-c3ccc(F)cc3)nnc12 | -11.7% | / | -12.1% | / | / | /
Cc1ccc(C)c(S(=O)(=O)NCC(c2ccco2)S(=O)(=O)c2ccc(F)cc2)c1 (stereo not given) | 1.3% | / | 0.355µM* | / | / | /
Cc1ccc(-c2nnnn2-c2ccc(C)cc2)cc1 | -3.8% | 8.7% | 10.2% | / | -7.0% | -2.3%
O=C1NC(c2cccc([N+](=O)[O-])c2)=CCN1c1ccccc1O | -0.6% | 1.3% | 44.7µM* | 0.0% | -4.8% | -9.8%
O=C(O)c1cc(-c2ccco2)nc2ccccc12 | ? | 12.3% | ? | 3.3% | ? | -19.3%
COc1ccc(OC)c(-n2c(-c3cnccn3)n[nH]c2=S)c1 | / | ? | 6.3% | -5.5% | ? | 0.1%[3.69 µM]
C/C=C\C=C/C(=O)Nc1cccc(C2=NOC3(C2)C[C@@H](C(N)=O)N(C(=O)/C=C/CC)C3)c1 (stereo not given in full) | 3.6% | 3.4% | 1.78µM* | -2.0% | -19.2% | -2.2%
CC1CCN(C(=O)/C(=C\c2ccco2)NC(=O)c2ccccc2)CC1 | -1.9% | 2.3% | -35.2% | 15.5% | 2.2% | 5.3%
